# The supplement of paper PMC12632987
# Whole data set: some 4,500 sequences, median “median log2 fold change of GCK-ALFA target abundance (FLAG IP / Myc IP barcode read proportion)” near 0.078, cut for the lowest 2% near -0.6. The entries come from a sample that favours the lowest values as a whole.
# B1: GBRAP_14_3840 (protein)
# chain: REEVRRLLLEAVERAVEEVRKFAPEEARERVEALREVLRRAVDEGLETGDLEEAERRLVEVAEAAVRELFADLPPEERGALVAVAVDELVEGFEELEERL
# B2: GBRAP_80_6763 (protein)
# chain: MMEELEEALEELSELLPELAEELRATVEALLELGVPVEDLLRLLKALVELAKLDKEKAEAILREFIAEVNEAIARGDLEEARALVIDAESDALLEVEELE
# B3: GBRAP_125_3054 (protein)
# chain: NLEEAIEALAELGKILGLSEEEVEELRKLAEKYGVKGTLYALLLAEGEEELAELVAKLTEEEVIEVLKRLLEYIKSHPNITKEEALEKLKELAEEALAKK
# B4: GBRAP_117_2592 (protein)
# chain: SATREAARAKIRATVAEVEALFKELAGLSPEEQAEALAAMRERVKAVLREVIEELGEEEAEELLDEALLDTDAETYFFLESVREDTLEELEEEEEEEERE
# B5: GBRAP_52_6014 (protein)
# chain: MRERLRAFVDEVLALVRAGKEEEARALIEELVASLNEEEIELLIDVLAERAAAARPEDQEAVWRLAEMLAEALEEAGVDEALADDLLARVAAALYAAEQA
# B6: GBRAP_83_6975 (protein)
# chain: AEEIVVAAPADRVEEAVEIAIDLAKEEGKKVTLEILTTPEQRERVLEAVERLLKEVPNIEIVVVLRGATKEEAEELEKELKEIAKELGVNADIEVLIEEP
# B7: GBRAP_26_5452 (protein)
# chain: MEEKLEALRDRLVELADELLDPETAALLKVEVDNIVALAELELEEANGDLEKELAVVEEMLEDLEEALDDLEVPEEVKEKLLEAAREAAEEIKEYLKKKS
# B8: GBRAP_26_5451 (protein)
# chain: MEELLERFRERLERAADELLDPETAALLKVAVDDIIALAELELEEANGDLEKELEIVEEMLEDLEEELEDLEVPEEVREKLLEIAREEAEEIKKALKEER
# Biological target: GABARAP, O95166
# Experiment: median log2 fold change of GCK-ALFA target abundance (FLAG IP / Myc IP barcode read proportion) (log2 ratio); each designed protein is fused to an ALFA-tag nanobody in HEK293 cells to bring the named protein to FLAG-tagged glucokinase (GCK); Myc marks an untargeted standard; higher = target protein stabilised (more abundant)
# Conditions: target protein: 3xFLAG-MCP-GCK-ALFA reporter; HEK293 landing pad (RPLP)
# How it was run: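 HEK293 landing-pad cells received a recombined binder library fused to the ALFA nanobody and were induced with 2 μg mL^−1 doxycycline, then transfected with a plasmid encoding a FLAG-tagged target and a Myc-tagged standard. Lysates were collected after 48 h for anti-FLAG and anti-Myc immunoprecipitation, and the circular RNA barcodes were reverse transcribed, amplified and sequenced. Target abundance for each binder is the median log2 ratio of FLAG to Myc barcode read proportions. Barcodes had to reach a proportion of at least 10^−7 in both replicates, each binder needed at least 3 barcodes per replicate, a pseudocount of 10^−6 was applied, and the two replicates were pooled.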
# Chain of GABARAP, O95166 (O95166 whole entry, the tested form may be a part): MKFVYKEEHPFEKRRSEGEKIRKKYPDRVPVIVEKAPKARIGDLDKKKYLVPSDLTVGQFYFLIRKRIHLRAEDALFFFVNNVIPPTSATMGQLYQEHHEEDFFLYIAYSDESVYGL
row,Binder,median log2 fold change
1,B1,0.0661
2,B2,0.0537
3,B3,-1.42
4,B4,0.191
5,B5,-0.157
6,B6,0.0242
7,B7,-0.454
8,B8,-1.2
